Rows were chosen to be rich in hits. Some 5.1% of all compounds tested hit in one or more screens of this group.
NPSR antag: blocks cAMP signaling of the human neuropeptide S receptor | Q6W5P4 | CHO-NPSR cells, cAMP TR-FRET, antagonist mode | Potency, µM (top dose mostly 38.3 µM), without a hit: at the top dose activity change, negative = inhibition, usual class: inhibitors | hit rate 1% among 220,000; note: potency is the fitted concentration of half-maximal effect; nearly all actives have a fitted effect of over 50% in size
Target sequence (Q6W5P4 whole entry, looked up): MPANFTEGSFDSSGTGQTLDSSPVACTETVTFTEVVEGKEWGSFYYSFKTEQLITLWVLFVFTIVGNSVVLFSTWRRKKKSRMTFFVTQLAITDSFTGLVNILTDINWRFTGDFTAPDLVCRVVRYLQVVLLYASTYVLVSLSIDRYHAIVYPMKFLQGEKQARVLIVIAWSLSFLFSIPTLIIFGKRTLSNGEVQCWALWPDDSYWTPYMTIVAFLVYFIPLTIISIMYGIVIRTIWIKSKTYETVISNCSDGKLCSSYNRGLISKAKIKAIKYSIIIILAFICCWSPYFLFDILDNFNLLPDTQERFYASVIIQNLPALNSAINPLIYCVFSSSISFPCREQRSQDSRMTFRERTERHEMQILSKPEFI
Tau fluor counter: counter-screen for tau fibril formation inhibitors. tau K18 P301L Alexa594 fluorescence, heparin fibrillization. Potency, µM (doses to about 57.7 µM), for inactives: at the highest dose activity change, negative = decrease. hit rate 0.93% among 280,000. AID 1463; note: potency is the fitted concentration of half-maximal effect; nearly all actives have a fitted effect of over 55% in size
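Human K18 P301L tau (15 uM unlabeled plus 0.24 uM Alexa 594-labeled, final) in 100 mM sodium acetate pH 7 was mixed with compound and 20 uM heparin and incubated 6 hr at 37 C.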
JMJD2E inh: inhibitors of human JMJD2E histone demethylase | B2RXH2 | JMJD2E catalytic domain, FDH-coupled NADH fluorescence (FDH is formaldehyde dehydrogenase) | Potency, µM (top dose mostly 57.1 µM), for the others: top-dose activity change, negative = inhibition, actives largely listed as inhibitors | hit rate 1.6% among 230,000 | AID 2147; active = well fitted inhibition curve with a large enough effect, not every such curve was filed as active; inconclusive = small, poorly fitted or top-dose-only effect, or another doubt; inactive = no such curve, though single readings can be large or run the other way;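 note: potency is the fitted concentration of half-maximal effect; 0% = wells with enzyme and -100% = buffer wells without enzyme; nearly all actives have a fitted effect of over 50% in size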
Target sequence (B2RXH2 1-337 limits assumed): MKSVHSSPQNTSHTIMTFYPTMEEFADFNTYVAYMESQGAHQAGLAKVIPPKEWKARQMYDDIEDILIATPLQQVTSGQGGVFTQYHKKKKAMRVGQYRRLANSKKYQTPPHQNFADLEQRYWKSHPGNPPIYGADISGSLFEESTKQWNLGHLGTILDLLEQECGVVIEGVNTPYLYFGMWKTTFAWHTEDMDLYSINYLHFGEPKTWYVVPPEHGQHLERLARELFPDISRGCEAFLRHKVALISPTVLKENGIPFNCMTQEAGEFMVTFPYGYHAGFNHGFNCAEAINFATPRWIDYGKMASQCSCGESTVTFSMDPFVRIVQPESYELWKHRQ
PNC assembly inh: perinucleolar compartment assembly inhibition. PC3M PTB-GFP, PNC prevalence imaging, 16 h; stronger effect = lower value. activity change (PNC), negative = inhibition, % at 10 µM. hit rate 3.1% among 140,000;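 active = readout at or below -70, meaning at least 70% loss of cells showing the perinucleolar compartment, a nuclear body marking cancer cells; inconclusive = readout between -30 and a set limit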;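 note: plate controls were DMSO wells for no effect and camptothecin positive control wells for full effect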
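Compounds are pinned in duplicate onto adhered PC3M cells stably expressing GFP-tagged PTB and incubated 16 h at 37 C. Cells are then fixed, nuclei stained with Hoechst, and PNC-positive cells counted.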
Tau fibril ThT: inhibitors of human tau fibril formation, thioflavin T binding; P10636; recombinant tau K18 P301L, heparin-induced fibrillization, ThT fluorescence; Potency, µM (titrated, usually from 57.4 µM), for the others: at the highest dose activity, negative = inhibition, usual class: inhibitors; hit rate 2.1% among 270,000; AID 1460; note: potency is the fitted concentration of half-maximal effect; nearly all actives have a fitted effect of over 55% in size
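Fibril formation assay: tau K18 P301L at 15 uM with trace Alexa 594 label, heparin inducer 20 uM, pH 7 sodium acetate buffer, 37 C for 6 hr; endpoint ThT signal.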
Tau FP inhib: tau fibrillization inhibition (FP). P10636. K18 P301L tau heparin fibrillization, Alexa594 FP, 6 h. Potency, µM (highest dose often 57.7 µM), for inactives: at the top dose activity, negative = inhibition, usual class: inhibitors. hit rate 0.39% among 280,000. AID 1468; note: potency is the fitted concentration of half-maximal effect; nearly all actives have a fitted effect of over 55% in size
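K18 P301L tau (15 uM unlabeled/0.24 uM Alexa 594-labeled, final) + compound + heparin 20 uM final; 100 mM NaOAc pH 7; 6 hr 37 C; ThT 30 uM final added, 1 hr RT; FP ex 555/em 632 nm.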
Numbers without * were called inactive; ? = inconclusive; nt = no result shown; [ ] = dose if it differs, or a comment. Unless noted, calls come from the whole dose curve; as a rule, active = well fitted curve in the direction sought with a large enough effect; inconclusive = small, poorly fitted or top-dose-only effect, or another doubt; inactive = no such curve, though single readings can be large; an effect the other way counts as inactive or inconclusive. Unless noted, % is set by controls: 0 for no effect and ±100 for the full control effect.

SMILES	NPSR antag	Tau fluor counter	JMJD2E inh	PNC assembly inh	Tau fibril ThT	Tau FP inhib
Oc1cccc(Nc2nc(O)c(/C=C3\C=Nc4ccccc43)s2)c1	?	11.2µM*[quencher]	9.8%	nt	3.98µM*	13.2%
Cc1cc(Cl)ccc1N=c1ssnc1Cl	?	-27.3%	11.2µM*	27.6	14.1µM*	22.4µM*
CC(=O)N1CCC(=NNC(=O)c2cccs2)CC1	4.7%	2.4%	4.1%	-109.0*	-13.8%	6.7%
CCN1CCN(c2cc(C)c3cc(NC(=O)c4cncc(Br)c4)ccc3n2)CC1	-21.2%[46.1 µM]	?	-11.5%	-18.0	?	?
CC(C)(C)c1ccc(C(=O)NCC(c2cccnc2)N2CCc3ccccc3C2)cc1 (centres undefined)	nt	?	nt	nt	?	6.0%
COc1ccccc1NS(=O)(=O)c1cc([N+](=O)[O-])ccc1N/N=C/c1c(C)[nH]c2ccccc12	-24.8%[46.1 µM]	6.31µM*[quencher]	-2.0%	-11.8	3.16µM*	?
COc1ccc(NC(=O)CSc2nnc(-c3ccccc3)n2N)cc1	-7.1%[46.1 µM]	-3.8%	4.0%	-100.0*	?	0.4%
Fc1cccc(-c2nnn3c2nc(NC2CCCCC2)c2ccccc23)c1	nt	?	nt	nt	2.4%	?
Cc1nn(-c2ccccc2)c(C)c1/C=N/n1cnnc1	13.6%	-7.8%	3.5%	nt	-5.3%	-10.4%
CCC(C)C1=CC(=Nc2c(C)n(C)n(-c3ccccc3)c2=O)C=C(C(C)CC)C1=O (centres undefined)	-56.7%	-21.6%	-2.0%	nt	?	2.2%
CCC(C)(C)NC(=O)c1cc(C(=O)OC)cc([N+](=O)[O-])c1	-2.9%[46.1 µM]	-4.3%	5.3%	22.1	-6.2%	2.9%
COc1cc(/C=C(/C(=O)c2cccs2)c2nc3ccccc3[nH]2)ccc1O	10µM*	?	?	-29.6	?	1.6%
O=C(Nc1ccc2nc(SCC(=O)N3CCCC3)sc2c1)c1ccccc1F	nt	-13.3%	nt	nt	?	1.5%
CCSc1nc2[nH]ncc2c(=O)[nH]1	12.4%	-4.3%	1.1%	-87.2*	-7.3%	0.3%
CCOc1ccc(CCNC(=O)CCCc2nnc3n(CCCOC)c(=O)c4sccc4n23)cc1	nt	-0.8%	nt	nt	-2.8%	0.5%
COc1cccc(C2CC(=O)N3CN(c4ccccc4F)CSC3=C2C#N)c1 (centres undefined)	-3.6%[46.1 µM]	-14.8%	?	-28.5	?	-7.6%
CCOC(=O)N1CCC(N2C(=O)c3ccccc3C2Nc2ccc(S(=O)(=O)N3CCCCC3)cc2)CC1 (centres undefined)	10µM*	-8.0%	2.7%	nt	-12.7%	-0.1%
CC(/C=N/NC(=O)Cc1cccn1C)=C\c1ccco1	-4.7%[46.1 µM]	-22.4%	?	29.0	28.2µM*	?
CC1=Nc2cc(C(=O)NC(C)C)ccc2Sc2ccc(C)cc21	nt	-17.4%	nt	nt	-16.0%	0.4%
CCC(C)NCC(=O)Nc1sc2c(c1C(N)=O)CCC2 (centres undefined)	?	-4.7%	-8.9%	22.2	-12.7%	-9.3%
COc1cccc(NS(=O)(=O)c2ccc3[nH]cc(C(=O)NC4CCCCC4)c(=O)c3c2)c1	nt	3.55µM*[quencher]	nt	nt	?	7.08µM*
COc1ccc(C2=NC(C)(C)N(CC(=O)Nc3ccc(F)c(F)c3)C2=O)cc1	nt	-17.0%	nt	nt	-2.9%	-6.5%
CCN(CC)C(=O)NC1CC2CCCC(C1)N2Cc1ccccc1 (centres undefined)	0.9%[46.1 µM]	-4.6%	9.4%	-92.3*	0.4%	-9.4%
CCNC(=O)c1ccc(C2SCC(=O)N2Cc2ccco2)cc1 (centres undefined)	-2.6%[46.1 µM]	0.0%	0.5%	84.6	-5.9%	-0.7%
CC(C)(C)OC(=O)NCCCC[C@H](NC(=O)c1nc[nH]c1C(=O)NC1CCN(C(=O)OC(C)(C)C)CC1)C(=O)OC(C)(C)C	10µM*	0.7%	2.0%	nt	-0.4%	1.3%
SMILES	NPSR antag	Tau fluor counter	JMJD2E inh	PNC assembly inh	Tau fibril ThT	Tau FP inhib
COc1ccc(Cl)cc1NC(=O)C(=O)NCc1ccc(Cl)cc1	nt	-18.5%	nt	nt	-1.0%	-14.4%
COc1ccc(C2CC(=O)C3=C(C2)Nc2ncnn2C3c2ccccc2C)cc1 (centres undefined)	-12.2%[46.1 µM]	-10.2%	-8.5%	34.9	-10.8%	1.9%
CCS(=O)(=O)c1nn2c(N)c(/C=C3/C=CC(=O)C(OC)=C3)c(=O)nc2s1	12.9%	-24.1%	-10.0%	-116.4*	?	-1.7%
CC(C)CC(OC(=O)c1cccs1)C(=O)NCc1ccco1 (centres undefined)	-24.0%[46.1 µM]	-3.6%	0.7%	-18.0	-13.8%	-11.1%
CCCCCOc1ccc(Br)cc1/C(C)=N/NC1=NCCN1	26.6%[46.1 µM]	-15.9%	-10.1%	-88.5*	?	-0.6%
CCCCCNc1nc2c(-c3ccccc3)nnn2c2ccccc12	nt	-11.4%	nt	nt	-1.6%	-10.2%
CC(=O)Nc1cccc(Nc2nc(-c3ccccc3)nc3ccccc23)c1	-30.8%	?	?	nt	13.9%	?
CCOc1ccc(C2N3CC4(C(C)C)CN2CC(C(C)C)(C3)C4=O)cc1OC (centres undefined)	nt	0.6%	nt	nt	5.0%	-5.9%
CC(C)C1Cc2c(sc3[nH]c(=S)n(Cc4ccccc4)c(=O)c23)CO1 (centres undefined)	10µM*	-28.8%	-3.8%	?	-16.9%	5.3%
Cc1ccccc1NC(=S)c1nc2ccccc2[nH]1	-7.4%	-14.4%	18.9µM*	-28.4	?	13.7%
Nc1nonc1NC(=O)CSc1ncccc1C(=O)O	-4.1%[46.1 µM]	-0.5%	1.4%	-83.6*	2.3%	-9.2%
CCCC(=O)Oc1c(Sc2ccc(C)cc2)c(C)nn1-c1ccccc1	nt	-28.4%	nt	nt	25.1µM*	?
CCCN(CCC)CCCNC(=O)c1cc2c(=O)n(C)c3ccccc3c2s1	nt	-6.2%	nt	nt	-4.7%	-4.0%
COc1ccc(CCNc2nnc(Sc3nnnn3-c3ccccc3)s2)cc1OC	-11.7%[46.1 µM]	-10.7%	-1.8%	-96.5*	-10.0%	5.1%
CCCSc1ncc(Cl)c(C(=O)Nc2sc3c(c2C(=O)OC)CCCC3)n1	nt	-5.7%	nt	nt	-0.8%	-5.1%
COCCNC(=O)c1ccc(-n2c(-c3ccccc3)cc3c2CCCCC3)cc1	nt	?	nt	nt	-8.6%	25.1µM*
Cn1cc(Cl)c(C(=O)NC2CCCCCC2)n1	-9.1%[46.1 µM]	4.9%	12.9%	-2.4	-2.7%	-1.9%
COc1cc(C=O)ccc1O	nt	-5.4%	3.4%	nt	0.9%	-9.3%
Cc1ccc(-n2[nH]c(C)c(/C=N/Nc3ccc([N+](=O)[O-])cc3[N+](=O)[O-])c2=O)cc1	-55.8%	3.16µM*[quencher]	-12.0%	26.3	1.58µM*	10µM*
O=C1NC[C@H](c2ccccc2)N1	nt	-2.1%	-27.1%	nt	2.4%	-7.2%
O=[N+]([O-])c1ccccc1-c1cc(-c2ccccc2O)n[nH]1	-13.4%	12.8%	-1.9%	-83.4*	15.8%	-2.4%
CN(CC(=O)Nc1ccccc1Cl)S(=O)(=O)c1ccc(C(=O)N2CCOCC2)s1	nt	-1.3%	nt	nt	6.5%	7.0%
CCOC(=O)c1ccc(NC(=O)CC2C(=O)N(c3cccc(OC)c3)C(=O)N2Cc2ccc(OC)cc2)cc1 (centres undefined)	nt	?	nt	nt	12.6%	?
COc1ccc(Cl)cc1NC(=O)Cn1c(=O)n(Cc2nc(C)no2)c(=O)c2ccccc21	nt	-6.1%	nt	nt	?	-5.9%
COc1ccccc1NC(=O)c1oc2ccc(C)cc2c1C	-26.4%[46.1 µM]	-22.1%	?	-80.1*	?	-13.6%
COC(=O)c1ccccc1NC(=O)c1ccc(-c2ccc(Br)cc2)o1	-15.4%[46.1 µM]	-4.8%	3.55µM*	49.8	-16.4%	-1.6%

Bioassay records deposited in PubChem by National Center for Advancing Translational Sciences (NCATS).
